HT1080NT lethal: qHTS for induction of synthetic lethality in tumor cells producing 2HG: qHTS for the HT-1080-NT fibrosarcoma cell line. hit rate 1.6% among 360,000. AID 686970, 2013. HT-1080-NT fibrosarcoma viability, CellTiter-Glo ATP luminescence, 48 h. Potency, µM (highest dose often 46.1 µM), hits mostly cytotoxic;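 note: NT is the 2HG producing partner of a matched IDH1 knockdown line; nearly all actives have a fitted effect of over 55% in size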
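Luminescent CellTiter-Glo readout after 48 hours of compound exposure at 37 degrees C defined viability of HT-1080-NT cells. Activity was normalized to DMSO wells and cell-free media wells; concentration-response curves were fitted and assigned curve classes.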
DT40 TDP1 no CPT: qHTS for Inhibitors of human tyrosyl-DNA phosphodiesterase 1 (TDP1): qHTS in cells in absence of CPT. DT40 Tdp1-/- hTDP1 cells, no CPT, ATP luminescence, 48 h. Potency, µM (titrated, usually from 46.2 µM), most hits filed as inhibitors. hit rate 15% among 420,000; note: nearly all actives have a fitted effect of over 55% in size
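Growth of hTDP1-complemented DT40 Tdp1-knockout cells is measured by ATP luminescence after at least 48 hr compound exposure at 37 °C, with DMSO substituting for the 20 nM CPT used in the parallel screen.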
HT1080 IDH1KD tx: qHTS for induction of synthetic lethality in tumor cells producing 2HG: qHTS for the HT-1080-IDH1KD cell line. Potency, µM (titrated, usually from 46.1 µM), hits mostly cytotoxic. AID 686971, 2013. HT-1080 IDH1 knockdown viability, ATP luminescence, 48 h. hit rate 2% among 360,000
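Luminescent ATP read-out (CellTiter-Glo, 10 min at room temperature) after 48 h compound exposure at 37 °C gave viability of IDH1-knockdown HT-1080 cells. Activity was normalised to DMSO and cell-free wells, then fitted as concentration-response curves.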
DT40 TDP1 CPT: qHTS for Inhibitors of human tyrosyl-DNA phosphodiesterase 1 (TDP1): qHTS in cells in presence of CPT; chicken DT40 Tdp1-/-;hTDP1 cells + 20 nM CPT, ATP luminescence, 48 h; AID 686979, 2013; Potency, µM (top dose mostly 46.2 µM), usual class: inhibitors; hit rate 12% among 420,000; note: nearly all actives have a fitted effect of over 55% in size
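Chicken DT40 Tdp1-/- cells complemented with human TDP1, 400 cells/well, exposed to compounds plus 20 nM camptothecin for at least 48 h at 37 C; viability read as ATP content by CellTiter-Glo luminescence.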
uPA surface inh: qHTS for Inhibitors of Cell Surface uPA Generation; cell surface uPA generation assay, qHTS; Potency, µM (doses to about 38.3 µM), usual class: inhibitors; hit rate 0.31% among 330,000; AID 540303, 2011; active = well fitted inhibition curve with a large enough effect; inconclusive = small, poorly fitted or top-dose-only effect; inactive = no such curve, though single readings can be large or run the other way; tested in mouse RAW 264.7 cells; note: nearly all actives have a fitted effect of over 55% in size
IL1B secr inh: qHTS for Inhibitors of Inflammasome Signaling: IL-1-beta AlphaLISA Primary Screen | hit rate 4.7% among 360,000 | THP-1 LPS/ATP IL-1B secretion, AlphaLISA, 16 h; stronger effect = lower value | AID 743279, 2014 | activity change, % at 57.5 µM; in the data active = activity change below about -50%; inconclusive = mostly about -30% to -49%
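THP-1 cells pretreated 1 hr with compounds (up to 57.5 uM final), then stimulated with LPS (250 ng/mL final) plus ATP (1.25 mM final); secreted IL-1B measured by AlphaLISA after 16 hr, decreased signal indicating inhibition.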
Hits are given with their value; – = inactive; ? = inconclusive; · = no result shown; [ ] = remark or other dose. Most compounds without a hit are left out; they make up all but 19% or so of the library. Unless noted, calls come from the whole dose curve; as a rule, active = well fitted curve in the direction sought with a large enough effect; inconclusive = small, poorly fitted or top-dose-only effect, or another doubt; inactive = no such curve, though single readings can be large; an effect the other way counts as inactive or inconclusive.

SMILES | HT1080NT lethal | DT40 TDP1 no CPT | HT1080 IDH1KD tx | DT40 TDP1 CPT | uPA surface inh | IL1B secr inh
FC(F)(F)c1ccccc1-c1nc(NCc2cccnc2)c2ccccc2n1 | · | – | · | – | · | ·
CC1CCN(c2nc3ccccc3nc2SCC(=O)Nc2ccccc2C(C)C)CC1 | · | ? | · | 18µM | · | ·
CCOC(=O)C1CCN(C(=O)CSc2nc3ncccc3[nH]2)CC1 | – | – | – | – | – | –
Cc1ccccc1-n1c(SCC(N)=O)nc2sc(-c3ccccc3)cc2c1=O | – | 18.4µM | – | ? | – | –
Cc1ccc(NS(=O)(=O)c2c(C)noc2C)cc1 | – | – | – | – | – | –
Cc1[nH]n(-c2ccc([N+](=O)[O-])cc2)c(=O)c1C=NCCN1CCN(C(=O)c2cccc(F)c2)CC1 | 18µM | 9.2µM | 16µM | 15µM | – | –
COc1ccc(-c2cc(C(F)(F)F)n3nc(-c4ccc(Cl)cc4)cc3n2)cc1OC | · | ? | · | – | · | ·
Cc1cc(C)c(Cn2c3ccccc3c3cnn(CC(=O)NC4CCC(C)CC4)c(=O)c32)c(C)c1 (stereo not given) | · | ? | · | 13µM | · | ·
CCOC(=O)C1=C(N)Oc2cc(O)ccc2C1c1cccc([N+](=O)[O-])c1 (stereo not given) | 7.31µM | 16.4µM | 5.8µM | ? | – | -97.5
Cc1ccc(C(=O)Nc2nnc(C)s2)cc1 | – | – | – | – | – | –
O=C1c2ccc(Cl)cc2S(=O)(=O)c2cccc(C(=O)N3CCN(c4ncc(Br)cn4)CC3)c21 | – | 21µM | – | ? | – | ?
CC1Cc2ccccc2N1C(=O)CSc1nc2cc3c(cc2cc1C#N)OCO3 (stereo not given) | – | ? | – | ? | – | –
O=S(=O)(c1ccc(-n2cnnn2)cc1)N1CCN(c2cccc(C(F)(F)F)c2)CC1 | · | – | · | – | · | ·
CC(C)c1ccccc1NC1=CC(=O)CC(C)(C)C1 | – | – | – | – | – | –
COc1cccc(NC(=O)C2CCC(CNS(=O)(=O)c3ccc4c(c3)CCCC(=O)N4)CC2)c1 (stereo not given) | · | 14.6µM | · | 11.6µM | · | ·
O=C(CCNS(=O)(=O)c1ccc(F)c(Cl)c1)NCc1ccccc1F | – | – | – | – | – | –
CCOc1ccc(-n2c(SCC(N)=O)nc3sc4c(c3c2=O)CCN(C)C4)cc1 | – | – | – | – | – | –
CCCCNC(=O)O[C@H]1C[C@@H]2CCN3C(=O)CCC[C@H]([C@H]1CC)[C@H]23 | – | – | ? | – | – | –
C[C@@H]1[C@H](c2ccccc2)OCCS(=O)(=O)N1Cc1ccc(Cl)cc1 | · | 10µM | · | 11µM | · | ·
CN(Cc1cccs1)c1ncnc2sccc12 | – | 16.4µM | – | ? | – | –
CCNC(=O)C1(C)CCN1CCC(=O)c1ccc(C)cc1 (stereo not given) | – | 16µM | – | 21µM | · | –
COc1ccc(N2CCN(C(=O)c3ccc(SC)cc3OC)CC2)cc1 | – | ? | – | – | – | –
CN(C)S(=O)(=O)c1cccc(NC(=O)CSc2cccc3cccnc23)c1 | 18µM | 3.3µM | ? | 3.7µM | – | -105
Cc1cccc(C)c1NC(=O)CN1CCCC1 | – | – | – | – | – | –
CC(=O)Oc1c(S(=O)(=O)c2ccccc2)c(C)nn1C(C)(C)C | – | – | – | – | – | –
SMILES | HT1080NT lethal | DT40 TDP1 no CPT | HT1080 IDH1KD tx | DT40 TDP1 CPT | uPA surface inh | IL1B secr inh
CS(=O)(=O)N1CCC(C(=O)N2CCN(C(c3ccccc3)c3ccccc3)CC2)CC1 | – | ? | – | ? | – | –
CCNC(=O)NC(=O)COC(=O)c1ccccc1SCC(=O)NC(=O)NCC | – | 14.6µM | 29.1µM | 20.6µM | – | –
CCc1ccc(CNc2ncnc3onc(-c4ccc(Cl)cc4)c23)cc1 | · | 16µM | · | – | · | ·
Cn1cnc(S(=O)(=O)NC2CCN(Cc3c(F)cccc3Cl)CC2)c1 | – | – | – | – | – | –
O=c1c2sc3ccccc3c2n(Cc2ccccc2)c(=O)n1CCc1ccccc1 | · | – | · | – | · | ·
COC(=O)CN1C(C(=O)c2ccccc2)=C(OC(=O)c2ccc(F)cc2)c2ccccc2S1(=O)=O | · | – | · | 16µM | · | ·
CCOC(=O)CCn1c(=O)c2cccn2c2cccnc21 | · | – | · | – | · | ·
COc1ccc(N2C(=O)c3ccccc3NC2c2ccc(OC)c(COc3ccccn3)c2)cc1 (stereo not given) | – | ? | – | ? | – | –
O=S(=O)(Nc1cccc(Cl)c1)c1ccc2[nH]c3c(c2c1)CCCCCC3 | · | ? | · | 16.4µM | · | ·
Cc1cc(N2CCOCC2)nc2ccc(NC(=O)CCC(=O)N3CCC(C)CC3)cc12 | – | ? | – | – | – | –
COc1ccc(-c2cc3onc(-c4c(Cl)cccc4Cl)c3c(=O)n2C)cc1 | – | ? | – | ? | ? | –
COc1ccc(-c2ccc(N(C)C)cc2)cc1[C@H]1[C@@H]2C=CCC[C@@]2(C)C(=O)N1Cc1ccccc1 | ? | 21µM | ? | 29µM | – | –
N=c1c(S(=O)(=O)c2ccc(Cl)cc2)cc2c(=O)n3ccccc3nc2n1C1CCCC1 | – | ? | – | ? | – | –
CC(C)Oc1ccc(C(=O)N(Cc2ccc(N(C)C)cc2)Cc2ccco2)cc1 | · | 13µM | · | ? | · | ·
Cc1ccc(CNc2nnc(C)c3nnn(Cc4ccc(F)cc4)c23)cc1 | · | – | · | ? | · | ·
CCc1ccccc1NC(=O)C1CCN(S(C)(=O)=O)CC1 | – | – | – | – | – | –
COCCn1c(C)cc(C(=O)CSc2nc(C)c(C)c(C)n2)c1C | – | 23µM | – | 29µM | – | –
CN(C)C(=O)[C@@H]1C[C@@H](Sc2nc3ccccc3[nH]2)CN1Cc1ccnc2ccccc12 | · | 15µM | · | 16µM | · | ·
CCOc1ccccc1NC(=O)C1CCCN(c2c(CC)c(C)nc3ncnn23)C1 (stereo not given) | – | 21µM | – | 21µM | – | –
Cn1c(NCCCO)nc2c1c(=O)n(Cc1cccc(F)c1)c(=O)n2C | · | – | · | – | · | ·
OCCC1CN(Cc2ccc3cc(Cl)ccc3n2)CCN1Cc1ccsc1 (stereo not given) | – | ? | ? | 13µM | – | –
Cc1nn(-c2ccc(F)cc2)c(Cl)c1/C=C/C(=O)OCC(=O)Nc1c(F)c(F)c(F)c(F)c1F | – | – | – | – | – | –
CCCCN(CC)CCCNC(=O)c1cc2cc3ccc(OC)cc3nc2o1 | – | ? | – | ? | – | -50
COc1cccc(Cn2nnc(C(=O)Nc3cc(Cl)ccc3OC)c2N)c1 | – | 16µM | ? | 23µM | ? | –
O=C(NCCc1ccc(Cl)cc1)c1ccc2c(c1)N(Cc1c(F)cccc1Cl)C(=O)CS2 | · | 2.6µM | · | 9.2µM | · | ·

Screening results: PubChem BioAssay, National Center for Advancing Translational Sciences (NCATS)
